Test [1] in a line: qHTS Assay for Identification of Small Molecule Agonists for Hypoxia Response Element Signaling Pathway (AID 914; active means well fitted activation curve with a large enough effect in the signal ratio, with a control signal flat, not every such curve was filed as active; the % refers to the signal ratio; further: % of control where 0% means no effect). Conditions: ME-180 (cervical carcinoma) HRE-bla reporter, beta-lactamase ratio, CoCl2, 17 h; activation: hits give high values. In short, it runs like this:
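Compounds in a titration series were added to ME-180 reporter cells alongside an EC50 level of CoCl2. After 17 hours, beta-lactamase activity was read as the 460nm/530nm emission ratio of CCF4, giving AC50 values.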

Test [2] deals with Ubiquitin carboxyl-terminal hydrolase 1 (Homo sapiens) (UniProt O94782). In words: Inhibitors of USP1/UAF1: Pilot qHTS (AID 504865).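 Further: rhodamine fluorescence freed from ubiquitin-rhodamine substrate followed over time; top concentration of the series differs between compounds; on the % scale 0 is the no-effect control and ±100 the full control effect; nearly all actives have a fitted effect of over 35% in size.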 Summed up: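 1nM USP1/UAF1 + cpd, 15 min RT; start w/ Ub-Rho 150nM final; kinetic FL 480/540 nm, 6 reads q60 s. Buffer 50mM HEPES pH 7.8, 0.5mM EDTA, 1mM TCEP, 0.01% Tween-20, 0.1 mg/ml BSA.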
On the technique in general: Quantitative high-throughput screening tests each substance at several concentrations.

Test [3] has as its target Luciferin 4-monooxygenase (Photinus pyralis) (UniProt P08659). The test can be described thus: Biochemical firefly luciferase enzyme assay for NPC (AID 624030).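 Further: purified P. pyralis luciferase at 10 nM with luciferin and ATP substrate; 0% = DMSO and -100% = full luciferase inhibition by PTC124 control; nearly all actives have a fitted effect of over 70% in size.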 Summed up: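 Purified P. pyralis luciferase at 10 nM in 50 mM Tris Acetate (final), luminescence read within 5 minutes of enzyme addition to compounds. Activity normalised to PTC124 versus DMSO; concentration-response curves classed by r2, magnitude and activity.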

Test [4] in a line: S16 Schwann cell viability assay (CellTiter-Glo assay) (AID 624031).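 Further: native untransfected S16 rat Schwann cells; cellular ATP luminescence as a viability measure; plate controls were DMSO-treated cells for no effect and cell-free wells for full effect; nearly all actives have a fitted effect of over 70% in size.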 Summed up:
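Concentration-effect curves come from CellTiter-Glo luminescence of S16 rat Schwann cells after 24 h compound exposure. Each reading was normalized to DMSO wells (0%) and wells without cells, and curves were ranked by r2 and response magnitude.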
In general terms: In ATP-based viability assays light output follows the ATP content of the culture.

The nature of test [5]: S16 Schwann cell PMP22 intronic element firefly luciferase assay (AID 624032).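 Further: plate controls were DMSO for no effect and PTC124 positive control mean for full effect; nearly all actives have a fitted effect of over 30% in size.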 Summed up: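 Rat S16 Schwann cells stably carrying firefly luciferase driven by a PMP22 intronic element, in 10% FBS, treated 24 h at 37 C. ONE-Glo luminescence normalized to PTC124 control and DMSO (0%); curves classed by r2, magnitude and activity.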
Test [6] can be described thus: S16 Schwann cell PMP22 intronic element beta-lactamase assay (AID 624044; calls by dose curve;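 further: 0% = DMSO and -100% = potassium clavulanate positive control; nearly all actives have a fitted effect of over 15% in size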). In short, it runs like this: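 Beta-lactamase reporter under a PMP22 intronic regulatory element in stable S16 rat Schwann cells; 24 h compound exposure. 460 nm blue signal normalized between DMSO (0%) and potassium clavulanate, with 535 nm FRET tracking viability; curves classed by r2 and response.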

In the next test the test system is 3D7. The test can be described thus: qHTS profiling for inhibitors of Plasmodium falciparum proliferation (AID 504749). Further: nearly all actives have a fitted effect of over 60% in size. Further: potency means the concentration at half of the fitted maximal effect. Conditions: P. falciparum in erythrocytes, SYBR Green DNA, 72 h; series mostly up to 28.7 µM. Summed up: (§1)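 SYBR Green fluorescence (ex 485 nm, em 535 nm) reports parasite DNA after 72 h compound exposure of infected red cells at 0.3% parasitemia, 2.5% hematocrit; signal normalized to 0.29 uM artemisinin and vehicle wells.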

The next test has as its system 7G8. The description is as above. To be noted: P. falciparum in erythrocytes, SYBR Green DNA, 72 h; series mostly up to 28.7 µM. In short, it runs like this:
as §1

The test system of the next test is AA1029. The description is as above. To be noted: P. falciparum in erythrocytes, SYBR Green DNA, 72 h; series mostly up to 28.7 µM. Summed up:
as §1

The next test deals with CP192. The description is as above. To be noted: P. falciparum in erythrocytes, SYBR Green DNA, 72 h; series mostly up to 28.7 µM. Summed up: as §1
A further test concerns CP203. The description is as above. Conditions: P. falciparum in erythrocytes, SYBR Green DNA, 72 h; series mostly up to 28.7 µM. Summed up: as §1
The next test deals with CP247. Described as above. To be noted: P. falciparum in erythrocytes, SYBR Green DNA, 72 h; series mostly up to 28.7 µM. In short, it runs like this:
as §1

The test system of a further test is CP260. The test is described as above. Conditions: P. falciparum in erythrocytes, SYBR Green DNA, 72 h; series mostly up to 28.7 µM. In short, it runs like this: as §1
In another test the test system is CP286. The test is described as above. To be noted: P. falciparum in erythrocytes, SYBR Green DNA, 72 h; series mostly up to 28.7 µM. In short, it runs like this: as §1
The subject of a further test is DFO2036. The test is described as above. Conditions: P. falciparum in erythrocytes, SYBR Green DNA, 72 h; series mostly up to 28.7 µM. In short, it runs like this: as §1
The test system of another test is DIV14. The test is described as above. Conditions: P. falciparum in erythrocytes, SYBR Green DNA, 72 h; series mostly up to 28.7 µM. In short, it runs like this:
as §1

For the next test, the system named is Dd2. The test is described as above. Conditions: P. falciparum in erythrocytes, SYBR Green DNA, 72 h; series mostly up to 28.7 µM. In short, it runs like this:
as §1

In a further test the test system is ICS. The description is as above. To be noted: P. falciparum in erythrocytes, SYBR Green DNA, 72 h; series mostly up to 28.7 µM. Summed up:
as §1

In the next test the test system is PC49. The description is as above. Conditions: P. falciparum in erythrocytes, SYBR Green DNA, 72 h; series mostly up to 28.7 µM. Summed up: as §1
The next test deals with TAB165. The description is as above. Conditions: P. falciparum in erythrocytes, SYBR Green DNA, 72 h; series mostly up to 28.7 µM. Summed up:
as §1

Each structure is given as a SMILES string. Results filed as inconclusive are left out. A number with no mark means an inactive call. Active and inactive are the calls of the source. Unless noted, the call rests on the fitted dose curve; in most records, active means well fitted curve in the direction sought with a large enough effect; inconclusive means small, poorly fitted or top-dose-only effect, or another doubt; inactive means no such curve, though single readings can be large; an effect the other way counts as inactive or inconclusive.

Chain of Luciferin 4-monooxygenase (Photinus pyralis) (P08659 whole entry, looked up): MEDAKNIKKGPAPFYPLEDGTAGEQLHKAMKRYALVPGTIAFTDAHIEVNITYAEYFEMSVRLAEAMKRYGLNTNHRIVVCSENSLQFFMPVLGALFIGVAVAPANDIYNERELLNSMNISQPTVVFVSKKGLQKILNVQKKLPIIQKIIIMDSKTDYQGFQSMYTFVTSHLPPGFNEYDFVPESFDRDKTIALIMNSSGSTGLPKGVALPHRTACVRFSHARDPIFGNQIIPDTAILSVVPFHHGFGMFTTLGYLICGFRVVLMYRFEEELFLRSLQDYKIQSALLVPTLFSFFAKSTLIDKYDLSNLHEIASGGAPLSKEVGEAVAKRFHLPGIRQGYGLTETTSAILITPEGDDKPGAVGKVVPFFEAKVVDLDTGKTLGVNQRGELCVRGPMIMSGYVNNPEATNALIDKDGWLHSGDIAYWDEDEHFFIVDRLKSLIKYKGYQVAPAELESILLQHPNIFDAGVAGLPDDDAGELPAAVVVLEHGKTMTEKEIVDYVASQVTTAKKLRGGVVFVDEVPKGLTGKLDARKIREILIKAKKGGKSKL
Chain of Ubiquitin carboxyl-terminal hydrolase 1 (Homo sapiens) (O94782 whole entry, looked up): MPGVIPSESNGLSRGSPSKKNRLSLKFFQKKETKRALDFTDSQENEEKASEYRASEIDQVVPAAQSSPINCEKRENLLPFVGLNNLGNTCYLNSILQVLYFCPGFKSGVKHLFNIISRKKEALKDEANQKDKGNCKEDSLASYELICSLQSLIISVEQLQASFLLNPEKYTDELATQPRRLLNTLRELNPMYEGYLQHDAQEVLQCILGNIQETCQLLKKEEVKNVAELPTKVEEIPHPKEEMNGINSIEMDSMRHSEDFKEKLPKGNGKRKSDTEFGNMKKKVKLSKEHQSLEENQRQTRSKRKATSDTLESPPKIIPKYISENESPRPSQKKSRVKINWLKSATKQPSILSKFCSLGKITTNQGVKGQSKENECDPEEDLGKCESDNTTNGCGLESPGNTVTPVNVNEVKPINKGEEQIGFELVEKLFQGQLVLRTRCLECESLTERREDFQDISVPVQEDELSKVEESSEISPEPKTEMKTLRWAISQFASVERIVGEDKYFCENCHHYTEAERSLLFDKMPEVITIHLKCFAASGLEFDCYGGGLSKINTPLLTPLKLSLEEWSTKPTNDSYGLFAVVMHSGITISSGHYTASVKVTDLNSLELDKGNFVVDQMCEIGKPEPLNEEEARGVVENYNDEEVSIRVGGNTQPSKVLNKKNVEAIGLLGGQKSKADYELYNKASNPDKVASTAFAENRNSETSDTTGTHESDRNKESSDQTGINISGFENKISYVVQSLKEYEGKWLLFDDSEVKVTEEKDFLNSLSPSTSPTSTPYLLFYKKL

Consider `O[C@H](C[C@@H]1CCCCN1)c1ccc2c(c1)oc1ccccc12`, for which the activation in [1] was -0.884%.
For the compound `CC1(C)N=C(N)N=C(N)N1c1cccc(OCc2cccc([N+](=O)[O-])c2)c1`, in [1], the activation was 5.31%.
As for `C[C@@]12CC[C@H]3[C@H](CC=C4C[C@@H](O)CC[C@@]43C)[C@@H]1CC[C@@H]2N(CCO)CCO`, in test [1], the activation was 9.1%.
Regarding `CC(=O)O[C@H]1CC[C@@]2(C)C(=CC[C@@H]3[C@H]4CC[C@@H]([C@H](C)C(=O)O)[C@]4(C)CC[C@H]32)C1`, in test [1], the activation was 1.23%.
Regarding `O=C(O)[C@@H](O)[C@@H](O)[C@H](O)C(=O)CO`, the Potency entry (in [2]; in test [4]; in [5]; in the test with 3D7; in the test with 7G8; in the test on AA1029) was “inactive” throughout. Moreover, the Potency entry with CP192, with CP203, in the test on CP247, with CP260, in the test on CP286 and in the test with DFO2036 was “inactive” in each case. Besides, the Potency entry with DIV14, in the test with Dd2, with ICS, in the test with PC49 and in the test with TAB165 was “inactive” throughout. Besides, the call in test [3] and in test [6] was inactive.
`CC1(C)S[C@@H]2[C@H](NC(=O)Cc3ccccc3)C(=O)N2[C@@H]1C(=O)O`: the Potency result (in test [2]; in [4]; in test [5]; in the test on 3D7; with 7G8; in the test on AA1029) was “inactive” throughout. For the same compound, the Potency result in the test with CP192, in the test on CP203, with CP247, in the test with CP260, with CP286 and with DFO2036 was “inactive” in each case. The Potency result in the test on DIV14, in the test on Dd2, in the test on ICS, with PC49 and in the test on TAB165 was “inactive” in each case. Besides, the compound was called inactive in test [3] and in test [6].
Take `CC(C)(C)c1ccc(CN2CCN([C@H](c3ccccc3)c3ccc(Cl)cc3)CC2)cc1`: the Potency result in test [2], in test [4] and in test [5] was “inactive” each time. In addition, the call in test [3] and in [6] was inactive. Moreover, the Potency was 6.31 µM (active) in the test with 3D7; 3.55 µM (active) with 7G8; 8.91 µM (active) with AA1029; 7.08 µM (active) in the test with CP260; 4.47 µM (active) in the test with CP286; 15.1 µM (active) with DIV14. Besides, the results for the Potency in the test with Dd2, in the test on ICS and in the test on TAB165 were 8.91 µM (active), 2.51 µM (active) and 7.94 µM (active), respectively.
For the compound `Cc1onc(-c2c(F)cccc2Cl)c1C(=O)N[C@@H]1C(=O)N2[C@H]1SC(C)(C)[C@H]2C(=O)O`, the Potency entry (in [2]; in test [4]; in test [5]; with 3D7; in the test on 7G8; in the test on AA1029) was “inactive” in each case. For the same compound, the Potency result with CP192, in the test on CP203, in the test with CP247, in the test with CP260, with CP286 and in the test with DFO2036 was “inactive” in each case. Besides, the Potency entry with DIV14, with Dd2, in the test with ICS, in the test with PC49 and in the test with TAB165 was “inactive” in each case. Moreover, the compound was classed as inactive in test [3] and in [6].
With `C[C@H](CCC(=O)O)[C@H]1CC[C@@H]2[C@H]3[C@@H](C[C@@H](O)[C@]21C)[C@]1(C)CC[C@H](O)C[C@@H]1C[C@@H]3O`, the Potency entry (in test [2]; in test [4]; in [5]; in the test on 3D7; in the test with 7G8; in the test on AA1029) was “inactive” throughout. Further, the Potency entry in the test with CP192, in the test on CP203, in the test with CP247, in the test on CP260, in the test on CP286 and in the test on DFO2036 was “inactive” in each case. Besides, the Potency result with DIV14, in the test on Dd2, in the test on ICS, in the test with PC49 and with TAB165 was “inactive” in each case. Also, the compound was classed as inactive in test [3] and in test [6].

(Values after PubChem BioAssay (NCATS).)
